# Experimental data reported in PubChem BioAssay (NCI).
# The panel holds about 83,000 compounds, 20% with a hit somewhere; the sample as a whole holds those more often.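 Interpretation: 100, growth as untreated; towards 0, rising growth inhibition; 0, no net growth; 0 to -100, cell death. Compounds scoring below 10 were considered active.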 Calls of active or inactive are those of the source.
# System: SK-MEL-2 melanoma
# Test: NCI-60 one-dose screen, 48 h (100 = growth as untreated, 0 = no growth, -100 = all killed)
# Details: 10 µM unless noted
row,Structure (SMILES),growth
1,O=C1c2cccc3c(-c4ccc5c(c4)ncn5C4CCCCC4)ccc(c23)C(=O)N1CCO,89.5% (inactive)
2,O=C(/C(=C\c1ccc([N+](=O)[O-])cc1)S(=O)Cc1ccc(F)cc1)c1ccc(F)cc1 (configuration not stated),78% (inactive)
3,NNC(=O)c1ccc(-n2nc(-c3ccccc3)c3ccccc32)cc1,79.3% (inactive)

# System: EKVX NSCLC
# Test: as above
# Details: 10 µM unless noted
row,Structure (SMILES),growth
1,NC(=O)CSSCC(N)=O,86.7% (inactive)
2,C=C(C)[C@@H]1CC[C@]2(C(=O)N3CCN(C)CC3)CC[C@]3(C)[C@H](CC[C@@H]4[C@@]5(C)CC[C@H](O)C(C)(C)[C@@H]5CC[C@]43C)[C@@H]12,92.5% (inactive)
3,O=C1Nc2cc(Cl)ccc2/C1=C\c1c(-c2ccc(F)cc2)nc2ccccn12,34.5% (inactive)
4,CCc1ccc(-c2cn3ccnc3c(-c3ccc4ncn(Cc5ccccc5)c4c3)n2)cc1,60.3% (inactive)
5,CCOC(=O)c1cc(C(=O)c2ccc(OC)c(OC)c2)n2ccc(/C=C/c3cc[n+](CC(=O)c4ccc(OC)c(OC)c4)cc3)cc12,99.6% (inactive)
6,COc1cc(/C=C\c2cc(OC)c(OC)c(OC)c2)cc(NC(=O)/C=C/c2cc(OC)c(OC)c(OC)c2)c1OC,47.6% (inactive)
7,CN1C(N2CCN(S(=O)(=O)c3ccccc3)CC2)=NS(=O)(=O)c2ccccc21,111% (inactive)
8,O=C1Nc2ccccc2/C1=C\c1c(-c2ccc(F)cc2)nc2ccccn12,45.6% (inactive)
9,OCc1cnc2ccccc2c1NC1CCCCCC1,78.7% (inactive)
10,Oc1c(Cl)cc(Cl)c(Cl)c1CNCCNCc1c(O)c(Cl)cc(Cl)c1Cl,22.4% (inactive)
11,CN1[C@@H]2CC[C@H]1/C(=C\c1ccccc1)C(=O)/C2=C/c1ccccc1,69.4% (inactive)
12,O=C1c2c(c3c4cccc(F)c4[nH]c3c3ccc4ccccc4c23)C(=O)N1O,63.8% (inactive)
13,CN(C)CCC(=O)c1ccc([N+](=O)[O-])cc1,106% (inactive)
14,Cc1ccc(-c2nc3ccccn3c2/C=C2/C(=O)Nc3cc(Cl)ccc32)cc1,91.9% (inactive)
15,CC(=O)[C@@H]1CC[C@]2(C(N)=O)CC[C@]3(C)[C@H](CC[C@@H]4[C@@]5(C)CCCNC(C)(C)[C@@H]5CC[C@]43C)[C@@H]12,93.9% (inactive)
16,CC(C)N1C(=O)S/C(=C2/SC(=O)N(C(C)C)C2=O)C1=O,85.5% (inactive)
17,NS(=O)(=O)c1ccc(CCN2C(=O)C3C(C2=O)C2(Cl)C(Cl)=C(Cl)C3(Cl)C2(Cl)Cl)cc1 (configuration not stated),93% (inactive)

row,Structure (SMILES),growth
1,Nc1c(S(=O)(=O)O)cc2c3c(cccc13)C(=O)OC2=O,91.5% (inactive)
2,O=C(CCN1CCCC1)c1ccc([N+](=O)[O-])cc1,97.5% (inactive)
3,O=C1Nc2ccc(F)cc2/C1=C\c1c(-c2ccccc2)nc2ccccn12,61.8% (inactive)
4,O=Cc1ccc(-c2cn3ccnc3c(-c3ccc4ncn(Cc5ccccc5)c4c3)n2)cc1,79.1% (inactive)
5,N#C/C(=C\c1ccc(C(F)(F)F)cc1)c1cc2ccccc2[nH]1,97.6% (inactive)
6,O=C1c2cccc3c(-c4ccc5c(c4)ncn5C4CCCCC4)ccc(c23)C(=O)N1c1nc2ccccc2s1,76.4% (inactive)
7,Cc1cccc(-c2cn3ccnc3c(-c3ccc4ncn(Cc5ccccc5)c4c3)n2)c1,77.7% (inactive)
8,CCOC(=O)C1=C(CCl)NC(=O)NC1c1ccc2c(c1)OCO2 (configuration not stated),52.7% (inactive)
9,CCCN1[C@@H]2CC[C@H]1/C(=C\c1ccc(OC)c(OC)c1)C(=O)/C2=C/c1ccc(OC)c(OC)c1,37.7% (inactive)
10,COc1ccc(C(=O)C2C(C#N)C(C#N)C3c4ccccc4C=CN23)cc1 (configuration not stated),84.2% (inactive)
11,O=C(C[n+]1cccc2ccccc21)c1ccc(O)c(O)c1,76.8% (inactive)
12,COc1ccc(C(=O)c2nc3ccccc3n2CC(=O)c2ccc(F)cc2)cc1,190% (inactive)
13,CC(=O)[C@@H]1CC[C@]2(CO)CC[C@]3(C)[C@H](CC[C@@H]4[C@@]5(C)CCCNC(C)(C)[C@@H]5CC[C@]43C)[C@@H]12,95.4% (inactive)
14,NS(=O)(=O)c1ccc(CCN2C(=O)C=CC2=O)cc1,102% (inactive)
15,Nc1ccccc1NC(=O)c1ccc(-n2nc(-c3ccccc3)c3ccccc32)cc1,89.7% (inactive)
16,N#CC1C(C#N)C2c3ccccc3C=CN2C1C(=O)c1ccc(Br)cc1 (configuration not stated),93% (inactive)
17,O=C(CNCCN1CCOCC1)N1c2cccc3cccc(c23)N(C(=O)CNCCN2CCOCC2)C1c1cn(-c2ccccc2)nc1-c1cccc([N+](=O)[O-])c1,84.6% (inactive)
